From ChEMBL document CHEMBL1961873, “Compounds: GSK PKIS; Assays: Nanosyn kinase panel” (2012) come the findings set out here.

As usually defined, the inhibition is the drop in the measured response relative to a control, in per cent.

The target of test [1] is High affinity nerve growth factor receptor (Homo sapiens) (UniProt P04629). To be noted: at 1 µM.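 Also: each value is the mean percent inhibition of TRKA.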
Test [2] addresses BDNF/NT-3 growth factors receptor (Homo sapiens) (UniProt Q16620). To be noted: at 0.1 µM.
Test [3] has the same target. To be noted: at 1 µM.
Test [4] deals with NT-3 growth factor receptor (Homo sapiens) (UniProt Q16288). To be noted: at 0.1 µM.
NT-3 growth factor receptor (Homo sapiens), sequence (Q16288 32-839 limits assumed): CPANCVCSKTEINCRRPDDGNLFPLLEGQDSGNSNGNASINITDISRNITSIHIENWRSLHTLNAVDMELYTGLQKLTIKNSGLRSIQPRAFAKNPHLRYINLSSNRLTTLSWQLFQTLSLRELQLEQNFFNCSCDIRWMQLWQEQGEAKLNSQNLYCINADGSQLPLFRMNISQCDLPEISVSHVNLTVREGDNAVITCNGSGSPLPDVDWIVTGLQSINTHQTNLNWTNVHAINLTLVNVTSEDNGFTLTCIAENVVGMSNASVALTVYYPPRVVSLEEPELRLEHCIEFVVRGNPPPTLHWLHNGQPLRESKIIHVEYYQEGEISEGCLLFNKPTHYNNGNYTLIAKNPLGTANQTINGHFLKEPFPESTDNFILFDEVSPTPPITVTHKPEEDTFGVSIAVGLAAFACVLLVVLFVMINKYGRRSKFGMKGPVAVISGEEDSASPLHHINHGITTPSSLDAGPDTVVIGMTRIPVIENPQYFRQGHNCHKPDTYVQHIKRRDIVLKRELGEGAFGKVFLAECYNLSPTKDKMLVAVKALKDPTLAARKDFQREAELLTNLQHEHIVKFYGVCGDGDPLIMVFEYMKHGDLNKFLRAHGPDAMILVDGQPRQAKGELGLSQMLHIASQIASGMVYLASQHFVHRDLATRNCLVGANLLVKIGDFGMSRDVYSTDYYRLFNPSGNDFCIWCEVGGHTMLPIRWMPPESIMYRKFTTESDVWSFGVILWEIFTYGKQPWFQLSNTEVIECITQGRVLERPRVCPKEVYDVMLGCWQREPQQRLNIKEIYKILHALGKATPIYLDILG
The target is the same in test [5]. To be noted: at 1 µM.
In test [6] the target is T1, Tyrosine-protein kinase TXK (Homo sapiens) (UniProt P42681).
T1 sequence (whole entry): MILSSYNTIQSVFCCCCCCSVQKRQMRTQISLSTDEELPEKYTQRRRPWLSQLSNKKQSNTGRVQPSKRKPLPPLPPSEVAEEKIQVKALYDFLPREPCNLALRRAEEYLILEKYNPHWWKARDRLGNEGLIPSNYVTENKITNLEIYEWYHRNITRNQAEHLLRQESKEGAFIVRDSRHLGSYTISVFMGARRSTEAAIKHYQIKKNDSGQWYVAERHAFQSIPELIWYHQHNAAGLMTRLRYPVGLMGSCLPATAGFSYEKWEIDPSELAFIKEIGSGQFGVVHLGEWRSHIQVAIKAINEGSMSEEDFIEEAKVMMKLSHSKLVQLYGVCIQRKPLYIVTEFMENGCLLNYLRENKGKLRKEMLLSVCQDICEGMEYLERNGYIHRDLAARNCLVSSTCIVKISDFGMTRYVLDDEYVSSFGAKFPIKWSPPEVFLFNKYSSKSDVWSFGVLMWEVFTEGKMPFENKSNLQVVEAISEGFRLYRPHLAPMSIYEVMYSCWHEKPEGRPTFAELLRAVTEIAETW
To be noted: at 0.1 µM.

Test [7] addresses T1, Tyrosine-protein kinase TXK (Homo sapiens). To be noted: at 1 µM.
The target of test [8] is Non-receptor tyrosine-protein kinase TYK2 (Homo sapiens) (UniProt P29597). To be noted: at 0.1 µM.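 Also: each value is a mean of the inhibition readings.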
Non-receptor tyrosine-protein kinase TYK2 (Homo sapiens), sequence (P29597 whole entry): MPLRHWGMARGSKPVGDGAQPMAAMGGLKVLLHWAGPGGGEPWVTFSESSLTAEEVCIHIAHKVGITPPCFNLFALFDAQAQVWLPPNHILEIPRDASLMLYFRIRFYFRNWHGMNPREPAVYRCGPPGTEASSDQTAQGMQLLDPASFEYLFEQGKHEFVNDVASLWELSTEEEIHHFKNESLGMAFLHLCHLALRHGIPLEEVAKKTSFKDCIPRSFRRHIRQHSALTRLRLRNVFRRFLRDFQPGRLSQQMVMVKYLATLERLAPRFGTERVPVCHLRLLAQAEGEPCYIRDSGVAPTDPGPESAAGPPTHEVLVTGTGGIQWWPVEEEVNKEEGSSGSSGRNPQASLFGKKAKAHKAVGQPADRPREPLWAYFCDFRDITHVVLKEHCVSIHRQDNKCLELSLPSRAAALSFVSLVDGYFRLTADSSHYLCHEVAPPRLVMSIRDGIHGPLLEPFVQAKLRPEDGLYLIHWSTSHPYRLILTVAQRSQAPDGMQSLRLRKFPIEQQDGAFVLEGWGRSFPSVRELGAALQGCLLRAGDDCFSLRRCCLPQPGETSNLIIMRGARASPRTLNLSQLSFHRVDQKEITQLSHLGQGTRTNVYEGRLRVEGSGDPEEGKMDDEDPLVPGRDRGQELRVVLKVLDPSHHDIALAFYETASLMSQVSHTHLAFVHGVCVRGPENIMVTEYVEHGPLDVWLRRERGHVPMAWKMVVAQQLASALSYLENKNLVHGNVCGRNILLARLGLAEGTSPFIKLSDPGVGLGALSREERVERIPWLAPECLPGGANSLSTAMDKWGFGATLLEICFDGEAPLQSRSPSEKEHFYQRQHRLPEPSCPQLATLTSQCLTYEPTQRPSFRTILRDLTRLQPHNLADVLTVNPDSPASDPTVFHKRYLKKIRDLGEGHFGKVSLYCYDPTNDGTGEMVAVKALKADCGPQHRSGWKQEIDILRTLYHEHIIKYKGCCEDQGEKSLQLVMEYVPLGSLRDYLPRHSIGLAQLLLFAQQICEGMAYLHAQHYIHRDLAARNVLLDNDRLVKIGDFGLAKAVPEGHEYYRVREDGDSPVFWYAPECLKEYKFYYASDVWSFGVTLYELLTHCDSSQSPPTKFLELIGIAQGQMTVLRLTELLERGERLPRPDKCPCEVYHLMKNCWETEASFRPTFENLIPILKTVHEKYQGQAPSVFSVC
The target in test [9] is T2, Dual specificity protein kinase TTK (Homo sapiens) (UniProt P33981).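 Also: reported figures are mean TTK inhibition at 1 µM.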
T2 sequence (whole entry): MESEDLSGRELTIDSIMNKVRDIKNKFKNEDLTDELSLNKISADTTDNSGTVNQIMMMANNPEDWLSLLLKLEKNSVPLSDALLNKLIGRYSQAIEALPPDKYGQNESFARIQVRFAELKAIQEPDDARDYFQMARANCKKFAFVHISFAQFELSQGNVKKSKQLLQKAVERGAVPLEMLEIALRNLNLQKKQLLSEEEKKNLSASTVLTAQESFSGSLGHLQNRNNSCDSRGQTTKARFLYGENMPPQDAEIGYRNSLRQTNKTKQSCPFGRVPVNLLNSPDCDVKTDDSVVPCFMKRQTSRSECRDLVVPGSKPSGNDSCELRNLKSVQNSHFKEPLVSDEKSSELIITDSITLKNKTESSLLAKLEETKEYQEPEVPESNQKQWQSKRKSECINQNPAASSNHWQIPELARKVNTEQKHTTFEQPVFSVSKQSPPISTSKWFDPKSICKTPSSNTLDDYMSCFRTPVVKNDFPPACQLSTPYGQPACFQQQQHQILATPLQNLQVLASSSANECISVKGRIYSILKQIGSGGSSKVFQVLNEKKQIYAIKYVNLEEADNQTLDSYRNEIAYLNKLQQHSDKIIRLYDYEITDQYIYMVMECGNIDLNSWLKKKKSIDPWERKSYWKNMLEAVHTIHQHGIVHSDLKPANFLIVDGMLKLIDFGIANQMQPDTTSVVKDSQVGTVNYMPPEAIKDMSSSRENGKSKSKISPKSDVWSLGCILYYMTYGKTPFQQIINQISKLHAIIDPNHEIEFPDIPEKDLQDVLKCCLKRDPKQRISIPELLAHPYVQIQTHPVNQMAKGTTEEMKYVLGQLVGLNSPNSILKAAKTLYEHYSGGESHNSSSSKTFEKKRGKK
To be noted: at 1 µM.

In test [10] the target is T3, Aurora kinase A (Homo sapiens) (UniProt O14965).
T3 sequence (whole entry): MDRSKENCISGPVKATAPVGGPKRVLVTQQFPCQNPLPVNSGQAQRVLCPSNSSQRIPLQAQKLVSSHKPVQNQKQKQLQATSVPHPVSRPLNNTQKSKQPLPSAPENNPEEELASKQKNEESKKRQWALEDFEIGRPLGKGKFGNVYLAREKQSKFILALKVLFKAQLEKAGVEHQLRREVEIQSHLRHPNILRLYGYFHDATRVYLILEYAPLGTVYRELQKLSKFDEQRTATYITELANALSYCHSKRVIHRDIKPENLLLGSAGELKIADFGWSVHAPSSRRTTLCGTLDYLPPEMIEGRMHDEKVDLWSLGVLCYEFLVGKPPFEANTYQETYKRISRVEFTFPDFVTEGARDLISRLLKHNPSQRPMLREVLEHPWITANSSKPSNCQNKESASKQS
To be noted: at 0.1 µM.

Test [11] has as its target T3, Aurora kinase A (Homo sapiens). To be noted: at 1 µM.
For test [12], the target named is Aurora kinase B (Homo sapiens) (UniProt Q96GD4). To be noted: at 0.1 µM.
Aurora kinase B (Homo sapiens), sequence (Q96GD4 whole entry): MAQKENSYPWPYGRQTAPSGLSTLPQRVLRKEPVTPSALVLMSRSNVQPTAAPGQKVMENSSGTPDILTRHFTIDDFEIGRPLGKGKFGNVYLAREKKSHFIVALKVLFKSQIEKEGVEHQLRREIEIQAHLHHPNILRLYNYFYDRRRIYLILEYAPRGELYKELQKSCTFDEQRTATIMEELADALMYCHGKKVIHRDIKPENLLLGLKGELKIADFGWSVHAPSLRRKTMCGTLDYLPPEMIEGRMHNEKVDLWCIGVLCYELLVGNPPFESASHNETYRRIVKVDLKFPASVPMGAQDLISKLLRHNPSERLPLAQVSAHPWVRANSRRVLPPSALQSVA
The target is the same in test [13]. To be noted: at 1 µM.
Test [14] deals with T4, Aurora kinase C (Homo sapiens) (UniProt Q9UQB9).
T4 sequence (whole entry): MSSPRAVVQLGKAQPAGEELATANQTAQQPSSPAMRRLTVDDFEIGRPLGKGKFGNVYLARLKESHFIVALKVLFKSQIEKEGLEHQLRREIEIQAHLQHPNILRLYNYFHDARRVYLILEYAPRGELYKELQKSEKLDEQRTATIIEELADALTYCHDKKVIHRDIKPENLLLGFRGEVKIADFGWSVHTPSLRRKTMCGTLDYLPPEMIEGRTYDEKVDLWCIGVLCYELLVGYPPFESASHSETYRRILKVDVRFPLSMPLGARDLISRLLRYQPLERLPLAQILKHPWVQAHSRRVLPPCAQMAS
To be noted: at 0.1 µM.

The target of test [15] is T4, Aurora kinase C (Homo sapiens). To be noted: at 1 µM.
For test [16], the target named is Serine/threonine-protein kinase 10 (Homo sapiens) (UniProt O94804). To be noted: at 0.1 µM.
Serine/threonine-protein kinase 10 (Homo sapiens), sequence (O94804 whole entry, looked up): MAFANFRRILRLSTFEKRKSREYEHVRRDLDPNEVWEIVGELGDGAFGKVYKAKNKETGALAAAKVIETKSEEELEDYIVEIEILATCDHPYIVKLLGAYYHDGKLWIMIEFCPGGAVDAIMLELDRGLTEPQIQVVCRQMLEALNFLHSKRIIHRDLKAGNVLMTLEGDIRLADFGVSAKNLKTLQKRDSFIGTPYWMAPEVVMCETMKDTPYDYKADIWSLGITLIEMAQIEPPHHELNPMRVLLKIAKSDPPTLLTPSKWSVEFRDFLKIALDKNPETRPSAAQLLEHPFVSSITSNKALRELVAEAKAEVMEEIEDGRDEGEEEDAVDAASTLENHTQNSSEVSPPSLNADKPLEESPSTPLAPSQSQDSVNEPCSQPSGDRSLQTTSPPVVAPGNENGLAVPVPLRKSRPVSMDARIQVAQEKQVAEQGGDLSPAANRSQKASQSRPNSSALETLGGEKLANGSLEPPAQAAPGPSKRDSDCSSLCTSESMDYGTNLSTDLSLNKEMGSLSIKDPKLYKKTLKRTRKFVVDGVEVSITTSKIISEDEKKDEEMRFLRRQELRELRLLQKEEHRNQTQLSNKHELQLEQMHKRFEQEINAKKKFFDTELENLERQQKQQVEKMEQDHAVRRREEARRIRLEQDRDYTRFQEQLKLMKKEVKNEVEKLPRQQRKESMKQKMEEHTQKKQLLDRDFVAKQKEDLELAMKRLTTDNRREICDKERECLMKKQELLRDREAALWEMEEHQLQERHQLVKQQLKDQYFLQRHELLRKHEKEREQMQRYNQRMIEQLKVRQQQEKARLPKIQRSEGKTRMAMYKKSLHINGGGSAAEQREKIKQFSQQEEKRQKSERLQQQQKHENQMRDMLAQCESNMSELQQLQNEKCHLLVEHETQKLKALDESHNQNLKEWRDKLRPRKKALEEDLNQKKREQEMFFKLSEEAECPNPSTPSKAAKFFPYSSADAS
For test [17] the target is unchanged. To be noted: at 1 µM.
The target of test [18] is T5, Mitogen-activated protein kinase kinase kinase kinase 2 (Homo sapiens) (UniProt Q12851).
T5 sequence (whole entry): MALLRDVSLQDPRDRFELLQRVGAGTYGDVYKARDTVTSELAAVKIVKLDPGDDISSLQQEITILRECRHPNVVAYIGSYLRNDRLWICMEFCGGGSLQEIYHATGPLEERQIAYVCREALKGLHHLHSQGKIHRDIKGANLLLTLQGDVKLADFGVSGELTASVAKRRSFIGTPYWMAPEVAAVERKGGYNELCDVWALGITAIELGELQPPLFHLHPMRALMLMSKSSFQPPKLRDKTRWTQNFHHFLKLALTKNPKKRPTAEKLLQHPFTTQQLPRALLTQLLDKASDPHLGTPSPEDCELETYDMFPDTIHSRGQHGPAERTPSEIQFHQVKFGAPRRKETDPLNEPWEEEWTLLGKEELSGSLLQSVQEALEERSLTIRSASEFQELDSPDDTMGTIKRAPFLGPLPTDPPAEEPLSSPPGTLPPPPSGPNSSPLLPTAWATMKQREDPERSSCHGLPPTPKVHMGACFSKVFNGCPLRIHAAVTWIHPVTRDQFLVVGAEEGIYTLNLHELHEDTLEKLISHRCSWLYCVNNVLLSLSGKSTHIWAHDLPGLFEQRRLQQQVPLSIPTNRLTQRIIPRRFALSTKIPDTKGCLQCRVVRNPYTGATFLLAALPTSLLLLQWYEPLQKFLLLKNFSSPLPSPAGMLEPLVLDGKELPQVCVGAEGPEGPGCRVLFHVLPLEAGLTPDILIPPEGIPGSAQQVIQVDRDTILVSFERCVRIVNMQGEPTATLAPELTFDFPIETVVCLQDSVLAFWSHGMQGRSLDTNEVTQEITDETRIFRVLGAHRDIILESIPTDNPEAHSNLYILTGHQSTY
To be noted: at 0.1 µM.

The target of test [19] is T5, Mitogen-activated protein kinase kinase kinase kinase 2 (Homo sapiens). To be noted: at 1 µM.
Test [20] addresses Mitogen-activated protein kinase kinase kinase kinase 4 (Homo sapiens) (UniProt O95819). To be noted: at 0.1 µM.

Structures are written as SMILES.

High affinity nerve growth factor receptor (Homo sapiens), sequence (P04629 33-796 limits assumed): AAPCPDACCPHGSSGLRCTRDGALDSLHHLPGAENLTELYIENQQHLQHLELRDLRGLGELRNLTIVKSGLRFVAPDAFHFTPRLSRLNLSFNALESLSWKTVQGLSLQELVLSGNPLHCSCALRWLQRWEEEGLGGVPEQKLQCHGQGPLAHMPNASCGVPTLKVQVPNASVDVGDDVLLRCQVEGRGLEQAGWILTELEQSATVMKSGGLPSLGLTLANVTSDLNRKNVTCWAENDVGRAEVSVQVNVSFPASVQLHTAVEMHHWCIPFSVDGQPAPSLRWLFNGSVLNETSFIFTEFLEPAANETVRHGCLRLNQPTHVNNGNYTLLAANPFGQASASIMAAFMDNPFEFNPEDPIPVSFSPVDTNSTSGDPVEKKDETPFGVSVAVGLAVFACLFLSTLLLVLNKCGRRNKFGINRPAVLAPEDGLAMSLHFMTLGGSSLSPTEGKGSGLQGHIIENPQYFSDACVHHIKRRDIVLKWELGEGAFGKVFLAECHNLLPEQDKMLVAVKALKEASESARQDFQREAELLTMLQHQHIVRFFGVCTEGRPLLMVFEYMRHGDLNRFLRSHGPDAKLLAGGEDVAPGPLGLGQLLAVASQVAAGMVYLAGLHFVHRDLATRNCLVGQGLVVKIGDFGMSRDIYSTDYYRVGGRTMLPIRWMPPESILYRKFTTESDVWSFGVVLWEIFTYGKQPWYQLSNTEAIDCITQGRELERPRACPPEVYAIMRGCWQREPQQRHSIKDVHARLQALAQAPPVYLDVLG
BDNF/NT-3 growth factors receptor (Homo sapiens), sequence (Q16620 32-822 limits assumed): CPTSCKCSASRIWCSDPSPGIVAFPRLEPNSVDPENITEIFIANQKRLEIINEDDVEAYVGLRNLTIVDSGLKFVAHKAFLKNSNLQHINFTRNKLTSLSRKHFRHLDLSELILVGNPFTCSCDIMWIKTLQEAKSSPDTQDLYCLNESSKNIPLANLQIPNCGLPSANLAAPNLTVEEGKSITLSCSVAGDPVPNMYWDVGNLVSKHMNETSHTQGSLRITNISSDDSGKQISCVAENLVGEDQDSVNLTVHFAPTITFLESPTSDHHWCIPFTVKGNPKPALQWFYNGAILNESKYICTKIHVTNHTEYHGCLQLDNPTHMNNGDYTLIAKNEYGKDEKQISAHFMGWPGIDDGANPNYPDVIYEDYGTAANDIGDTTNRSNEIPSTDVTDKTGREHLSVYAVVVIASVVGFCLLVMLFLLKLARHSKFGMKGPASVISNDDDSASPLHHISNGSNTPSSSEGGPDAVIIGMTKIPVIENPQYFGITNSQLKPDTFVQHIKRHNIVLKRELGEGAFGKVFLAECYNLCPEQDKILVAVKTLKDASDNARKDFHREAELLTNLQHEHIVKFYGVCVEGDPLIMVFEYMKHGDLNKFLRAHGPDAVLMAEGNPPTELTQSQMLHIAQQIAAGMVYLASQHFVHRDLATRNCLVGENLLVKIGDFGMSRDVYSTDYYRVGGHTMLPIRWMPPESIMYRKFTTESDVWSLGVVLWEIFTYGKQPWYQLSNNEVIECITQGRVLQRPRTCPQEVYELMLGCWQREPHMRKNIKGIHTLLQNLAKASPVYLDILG

As for `CC(=O)NCc1cccc(C#Cc2cncnc2Nc2ccc(OCc3cccc(F)c3)c(Cl)c2)c1`, the inhibition in [1] came out at 1.37%; in [2], 0.64%; in test [3], 2.98%; in [4], 0.24%; in [5] it was 4.11%; in test [6], 2.29%. Besides, the inhibition in test [7] is -2.24%; in test [8] it was 0.84%; in test [9], -8.1%; in test [10], 1.59%; in test [11], 5.66%; in test [12], 1.99%. For the same compound, the inhibition was 6.3% in test [13]; 1% in test [14]; -2.37% in test [15]; 0.67% in [16]; 8.18% in test [17]; 0.67% in [18]. In addition, the inhibition in test [19] came to 3.21%; in [20], 2.6%.

Consider `CCCN(CCS(C)(=O)=O)Cc1ccc(-c2ccc3ncnc(Nc4ccc(OCc5cccc(F)c5)c(Cl)c4)c3c2)o1`, for which the inhibition in [1] is 0.23%; in test [2], 0.15%; in test [3], 1.45%; in [4], 2.2%; in test [5], 2.15%; in test [6] it was 2.27%. Moreover, the inhibition in [7] was 2.93%; in test [8], -3.81%; in test [9], 5.96%; in [10] it was 1.47%; in [11] it was 11.8%; in test [12] it was 3.11%. In addition, the inhibition in test [13] was 8.39%; in test [14] it was 1.17%; in test [15], 5.04%; in test [16], 2.22%; in test [17], 5.54%; in test [18], 0.84%. The inhibition in test [19] was 2.9%; in test [20], 1.66%.

Turning to `CCOc1ccc2c(-c3ccnc(Nc4cccc(C(F)(F)F)c4)n3)cnn2n1`, the inhibition in test [1] was 0.26%; in test [2] it was 0.03%; in test [3], 2.11%; in test [4], 0.07%; in test [5], 3.18%; in test [6], -0.13%. Further, the inhibition is 3.47% in [7]; -0.74% in [8]; 4.11% in [9]; 1.41% in test [10]; 7.68% in test [11]; 6.17% in [12]. Further, the inhibition in test [13] was found to be 9.87%; in [14], 2.6%; in [15] it was 12.5%; in [16] it was 4.81%; in [17], 12.9%; in [18] it was 0.42%. Besides, the inhibition was 6.12% in test [19] and 0.65% in test [20].
